In PubChem BioAssay (EPA / NIEHS):
Records with an inconclusive call do not appear. Calls of active or inactive are those of the source. The calls were made as follows, unless noted: active = hit-call score of the fitted dose curve at least 0.9, where 1 is the maximum; inactive = score below 0.9.

Legend:
[1] = target: Hepatocyte nuclear factor 4-alpha (Homo sapiens) (UniProt P41235); assay: ATG_HNF4a_TRANS: Attagene TRANS-FACTORIAL HepG2 Assay for human Hepatocyte Nuclear Factor 4 alpha (HNF4a) (AID 2282982; active = hit-call score of the fitted dose curve at least 0.9, where 1 is the maximum); details: HepG2 HNF4a transactivation reporter, mRNA readout
Procedure, shortened: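 Readout is fluorescent reporter-transcript fragments resolved by capillary electrophoresis after RT-PCR from HepG2 cells dosed for 24 h. Cells carried transfected GAL4-UAS reporter constructs measuring exogenous NR-GAL4 chimera activity; DMSO served as baseline.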

[2] = ATG_M_06_TRANS: Attagene TRANS-FACTORIAL HepG2 Assay for M06 Transcription Factor (Internal Marker) (AID 2282983; active = hit-call score of the fitted dose curve at least 0.9, where 1 is the maximum;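 also: reporter transcript level by RT-PCR then capillary electrophoresis fluorescence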); details: HepG2 Attagene TRANS M06 internal marker reporter
Procedure, shortened: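 Cells: HepG2, transient multi-reporter transfection. Exposure: 24 h. Detection: RT-PCR, 6-FAM labelling, HpaI digestion (2 h, 37 °C), capillary electrophoresis. Baseline: DMSO.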

[3] = ATG_M_32_TRANS: Attagene TRANS-FACTORIAL HepG2 Assay for M32 Transcription Factor (Internal Marker) (AID 2282984; active = hit-call score of the fitted dose curve at least 0.9, where 1 is the maximum;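 also: transcript level of a background control reporter unit measured by RT-PCR and capillary electrophoresis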); details: HepG2 Attagene TRANS M32 internal marker reporter
Procedure, shortened: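 Measures reporter mRNA induction in human HepG2 liver cells after 24 h chemical treatment. Transcripts from transiently transfected GAL4-UAS reporter units are amplified, fluorescently labelled and sized by capillary electrophoresis; gain of signal relative to DMSO.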

[4] = target: Nuclear receptor subfamily 4 group A member 2 (Homo sapiens) (UniProt P43354); assay: ATG_NURR1_TRANS: Attagene TRANS-FACTORIAL HepG2 Assay for human Nuclear Receptor Related Protein 1 (NURR1) (AID 2282985; active = hit-call score of the fitted dose curve at least 0.9, where 1 is the maximum); details: HepG2 Attagene TRANS reporter, mRNA readout
Procedure, shortened: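 Transient transfection of HepG2, human liver cells, with multiple GAL4-UAS reporter transcription units. Cells dosed 24 h, RNA isolated, reverse-transcribed, PCR-amplified, FAM-labelled, HpaI-digested, sized by capillary electrophoresis. DMSO served as negative control.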

[5] = target: Transcriptional activator Myb (Homo sapiens) (UniProt P10242); assay: ATG_Myb_CIS: Attagene CIS-FACTORIAL HepG2 Assay for human Myeloblastosis (Myb) Proto-Oncogene Transcription Factor (AID 2282986); details: HepG2 Attagene CIS-FACTORIAL Myb reporter transcription; actives raise or lower the signal
Procedure, shortened: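 HepG2 cells were transiently transfected with cis-regulated multiple reporter transcription units reflecting endogenous Myb activity, then exposed to compound for 24 hours. Reporter mRNA was measured by RT-PCR with capillary electrophoresis; bidirectional fitting versus DMSO baseline.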

[6] = target: Nuclear respiratory factor 1 (Homo sapiens) (UniProt Q16656); assay: ATG_NRF1_CIS: Attagene CIS-FACTORIAL HepG2 Assay for human Nuclear Respiratory Factor 1 (NRF1) Orphan Gene (AID 2282987); details: HepG2 NRF1 cis-element reporter, Attagene multiplex; actives raise or lower the signal
Procedure, shortened: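 HepG2 cells transiently transfected with multiple reporter transcription units under cis-regulatory promoter control, so endogenous transcription-factor activity is read. After 24 h compound exposure, reporter mRNA quantified by RT-PCR, fluorescent labelling, HpaI digestion and capillary electrophoresis; bidirectional fitting versus DMSO.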

[7] = ATG_NFI_CIS: Attagene CIS-FACTORIAL HepG2 Assay for human Nuclear Factor I (NFI) (AID 2282989); details: HepG2 cis-regulatory reporter, NFI response element transcription; actives raise or lower the signal
Procedure, shortened: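 HepG2 cells transiently transfected with cis-element-driven multiplexed reporter transcription units, dosed for 24 h. Reporter mRNA quantified by RT-PCR, fluorescent labelling, HpaI digestion and capillary electrophoresis; bidirectional fit versus DMSO baseline.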

[8] = target: Myc proto-oncogene protein (Homo sapiens) (UniProt P01106); assay: ATG_Myc_CIS: Attagene CIS-FACTORIAL HepG2 Assay for human Myelocytomatosis (Myc) Proto-Oncogene Transcription Factor (AID 2282990); details: HepG2, Attagene cis-reporter transcription factor activity; actives raise or lower the signal
Procedure, shortened: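 After 24 h chemical treatment of HepG2 cells carrying multiplexed cis-regulated reporter constructs, reporter transcripts quantified by RT-PCR and capillary electrophoresis of fluorescent fragments. Gain or loss fitted against DMSO baseline.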

[9] = ATG_NRF2_ARE_CIS: Attagene CIS-FACTORIAL HepG2 Assay for human Nuclear Factor Erythroid 2 Related Factor 2 (NFR2) response to Antioxidant Response Elements (ARE) (AID 2282992); details: HepG2 Attagene ARE/NRF2 reporter, transcription factor activity; actives raise or lower the signal;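 as to AC50: reporter mRNA level measured by RT-PCR and capillary electrophoresis fluorescence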
Procedure, shortened: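 Transient MRTU transfection of HepG2; 24 h compound exposure; TriZol RNA, RT with oligo(dT), PCR, 6-FAM primer extension, HpaI cut, CE. Bidirectional fit vs DMSO.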

[10] = ATG_Oct_MLP_CIS: Attagene CIS-FACTORIAL HepG2 Assay for human Octamer-Binding Transcription Factor (Oct) (AID 2282993); details: HepG2 Attagene cis-factorial Oct reporter, mRNA; actives raise or lower the signal
Procedure, shortened: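 HepG2 cells transiently transfected with cis-promoter-driven multiplexed reporter transcription units, dosed for 24 h. Reporter mRNA quantified by RT-PCR, fluorescent labelling, HpaI digestion and capillary electrophoresis; bidirectional fits versus DMSO baseline.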

[11] = target: Cellular tumor antigen p53 (Homo sapiens) (UniProt P04637); assay: ATG_p53_CIS: Attagene CIS-FACTORIAL HepG2 Assay for human p53 Transcription Factor (AID 2282994); details: HepG2 p53 cis-element reporter, Attagene mRNA; actives raise or lower the signal
Procedure, shortened: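 HepG2, transient MRTU transfection (cis promoter elements, endogenous TFs); 24 h dosing; RNA isolation, RT-PCR, 6-FAM primer extension, HpaI digest, CE fluorescence; bidirectional fit vs DMSO.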

[12] = BSK_3C_TissueFactor: BioMAP Diversity Plus: 3C Assay for Tissue Factor Biomarker Activity (AID 2282997); details: BioMAP 3C HUVEC, tissue factor biomarker readout; actives raise or lower the signal
Procedure, shortened: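 Dosing of human umbilical vein endothelial cells preceded a 24 h incubation. Tissue Factor was then read by ELISA, with increases and decreases both scored relative to DMSO controls.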

[13] = BSK_3C_uPAR: BioMAP Diversity Plus: 3C Assay for Urokinase-type plasminogen activator receptor (uPAR) Biomarker Activity (AID 2282998); details: BioMAP 3C HUVEC, uPAR biomarker ELISA; actives raise or lower the signal
Procedure, shortened: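 Human umbilical vein endothelial primary cells were exposed to test chemical for 24 h. Cell-surface uPAR was then quantified by ELISA, and responses were fitted bidirectionally against DMSO as negative control and baseline.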

[14] = BSK_3C_VCAM1: BioMAP Diversity Plus: 3C Assay for Vascular cell adhesion molecule 1 (VCAM1) Biomarker Activity (AID 2282999); details: BioMAP 3C HUVEC, VCAM1 ELISA, cytokine-stimulated; actives raise or lower the signal
Procedure, shortened: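 Endothelial cells from human umbilical vein are treated with test chemical. At 24 h, VCAM-1 is measured by ELISA, and responses in either direction are fitted relative to DMSO.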

[15] = BSK_4H_Eotaxin3: BioMAP Diversity Plus: 4H Assay for Eotaxin 3 Biomarker Activity (AID 2283000); details: primary human endothelial cells (HUVEC); actives raise or lower the signal
Procedure, shortened: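 Human umbilical vein endothelial cells (BSK_4H system) dosed with test chemical; Eotaxin-3 (CCL26) measured by ELISA 24 h after dosing. Bidirectional curve fitting relative to DMSO negative control as baseline.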

[16] = target: human Peroxisome Proliferator-activated Receptor alpha (PPARa), PPARA (gene 5465) (UniProt Q07869); assay: ATG_PPARa_TRANS: Attagene TRANS-FACTORIAL HepG2 Assay for human Peroxisome Proliferator-activated Receptor alpha (PPARa) (AID 2283001; active = hit-call score of the fitted dose curve at least 0.9, where 1 is the maximum)
Procedure, shortened: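 Read-out is fluorescence of reporter cDNA fragments resolved by capillary electrophoresis after RT-PCR. Human HepG2 liver cells carried transfected PPARa-Gal4 chimera and GAL4-UAS reporter units, treated 24 h; activity scored as increase over DMSO.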

[17] = target: human Peroxisome Proliferator-activated Receptor delta (PPARd), PPARD (gene 5467) (UniProt Q03181); assay: ATG_PPARd_TRANS: Attagene TRANS-FACTORIAL HepG2 Assay for human Peroxisome Proliferator-activated Receptor delta (PPARd) (AID 2283002; active = hit-call score of the fitted dose curve at least 0.9, where 1 is the maximum)
Procedure, shortened: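 Read-out is induced reporter mRNA, quantified by RT-PCR with fluorescent labelling and capillary electrophoresis after 24 h dosing. Cells are HepG2 transiently carrying multiple GAL4-UAS reporter units driven by exogenous NR-GAL4 chimeras; DMSO serves as baseline.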

[18] = read-out: Intercellular Adhesion Molecule 1 (ICAM1), ICAM1 (gene 3383); assay: BSK_3C_ICAM1: BioMAP Diversity Plus: 3C Assay for Intercellular Adhesion Molecule 1 (ICAM1) Biomarker Activity (AID 2283003); details: primary human endothelial cells (HUVEC); actives raise or lower the signal
Procedure, shortened: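 ICAM-1 levels measured by ELISA after HUVEC cultures in the 3C system had been dosed for 24 h. Gain or loss of signal relative to DMSO was fitted in both directions.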

[19] = target: human Retinoic Acid Receptor beta (RARb), RARB (gene 5915) (UniProt P10826); assay: ATG_RARb_TRANS: Attagene TRANS-FACTORIAL HepG2 Assay for human Retinoic Acid Receptor beta (AID 2283004; active = hit-call score of the fitted dose curve at least 0.9, where 1 is the maximum)
Procedure, shortened: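 Induction of reporter mRNA from a chimeric RARb-Gal4 construct was measured by RT-PCR, FAM labelling, HpaI digestion and capillary electrophoresis. Measurements followed 24 h compound treatment of transiently transfected human HepG2 liver cells, with DMSO as baseline.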

Measured: AC50

Sequence of human Retinoic Acid Receptor beta (RARb), RARB (gene 5915) (P10826 whole entry, looked up, the tested form may be a part): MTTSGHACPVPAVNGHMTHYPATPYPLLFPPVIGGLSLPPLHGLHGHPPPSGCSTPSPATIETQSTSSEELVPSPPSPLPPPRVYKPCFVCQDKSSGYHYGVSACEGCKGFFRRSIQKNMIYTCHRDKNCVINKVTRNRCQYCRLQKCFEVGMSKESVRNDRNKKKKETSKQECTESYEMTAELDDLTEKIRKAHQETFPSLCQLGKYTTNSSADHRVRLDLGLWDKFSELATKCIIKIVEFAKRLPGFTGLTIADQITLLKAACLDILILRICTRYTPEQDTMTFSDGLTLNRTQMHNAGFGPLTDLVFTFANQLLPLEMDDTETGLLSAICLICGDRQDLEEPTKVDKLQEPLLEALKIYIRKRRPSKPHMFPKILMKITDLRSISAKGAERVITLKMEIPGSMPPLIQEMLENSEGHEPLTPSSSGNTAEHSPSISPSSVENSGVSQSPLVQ
Sequence of Nuclear receptor subfamily 4 group A member 2 (Homo sapiens) (P43354 whole entry, looked up, the tested form may be a part): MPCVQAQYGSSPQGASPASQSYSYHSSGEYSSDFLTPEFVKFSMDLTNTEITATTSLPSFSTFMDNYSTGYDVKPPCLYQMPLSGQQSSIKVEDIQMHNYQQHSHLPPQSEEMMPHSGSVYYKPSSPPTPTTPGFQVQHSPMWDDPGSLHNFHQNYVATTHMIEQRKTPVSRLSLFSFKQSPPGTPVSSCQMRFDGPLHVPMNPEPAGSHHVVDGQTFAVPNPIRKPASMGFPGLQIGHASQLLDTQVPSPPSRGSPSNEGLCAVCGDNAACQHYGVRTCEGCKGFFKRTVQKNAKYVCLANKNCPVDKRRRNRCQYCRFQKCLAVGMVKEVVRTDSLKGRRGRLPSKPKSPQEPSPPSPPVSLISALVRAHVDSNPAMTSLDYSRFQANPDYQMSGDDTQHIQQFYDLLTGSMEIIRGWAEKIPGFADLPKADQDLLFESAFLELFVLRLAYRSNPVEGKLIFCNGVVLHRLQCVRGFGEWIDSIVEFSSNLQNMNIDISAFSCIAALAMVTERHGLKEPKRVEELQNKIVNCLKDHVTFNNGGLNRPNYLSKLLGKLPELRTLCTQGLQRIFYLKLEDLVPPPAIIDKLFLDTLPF
Sequence of Transcriptional activator Myb (Homo sapiens) (P10242 whole entry, looked up): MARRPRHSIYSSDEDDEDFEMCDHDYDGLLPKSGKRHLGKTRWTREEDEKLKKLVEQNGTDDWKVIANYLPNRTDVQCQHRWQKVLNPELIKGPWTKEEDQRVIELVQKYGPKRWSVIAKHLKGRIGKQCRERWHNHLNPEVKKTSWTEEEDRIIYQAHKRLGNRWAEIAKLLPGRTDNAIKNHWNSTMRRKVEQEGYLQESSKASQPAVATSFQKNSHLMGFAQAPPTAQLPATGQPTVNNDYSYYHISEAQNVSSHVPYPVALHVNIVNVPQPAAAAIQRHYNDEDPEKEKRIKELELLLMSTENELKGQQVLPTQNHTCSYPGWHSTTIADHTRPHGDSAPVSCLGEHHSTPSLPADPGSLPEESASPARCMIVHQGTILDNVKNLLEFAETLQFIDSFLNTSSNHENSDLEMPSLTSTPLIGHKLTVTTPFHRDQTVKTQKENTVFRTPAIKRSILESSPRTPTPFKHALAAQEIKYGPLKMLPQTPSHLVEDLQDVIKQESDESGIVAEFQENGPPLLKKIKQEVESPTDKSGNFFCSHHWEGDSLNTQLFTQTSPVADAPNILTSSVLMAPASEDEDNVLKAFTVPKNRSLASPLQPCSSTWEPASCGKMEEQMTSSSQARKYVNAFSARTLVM
Sequence of Cellular tumor antigen p53 (Homo sapiens) (P04637 whole entry, looked up): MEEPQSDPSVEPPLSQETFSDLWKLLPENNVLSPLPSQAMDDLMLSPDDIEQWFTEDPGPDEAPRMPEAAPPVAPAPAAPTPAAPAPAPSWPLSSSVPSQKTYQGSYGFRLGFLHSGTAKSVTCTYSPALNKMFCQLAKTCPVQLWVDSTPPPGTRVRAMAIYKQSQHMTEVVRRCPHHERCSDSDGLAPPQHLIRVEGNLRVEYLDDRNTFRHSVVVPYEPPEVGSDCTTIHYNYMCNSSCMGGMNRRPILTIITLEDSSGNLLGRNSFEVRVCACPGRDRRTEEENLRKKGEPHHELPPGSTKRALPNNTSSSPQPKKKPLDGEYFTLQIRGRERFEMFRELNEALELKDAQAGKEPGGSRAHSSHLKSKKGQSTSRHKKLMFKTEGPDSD
Sequence of Nuclear respiratory factor 1 (Homo sapiens) (Q16656 whole entry, looked up): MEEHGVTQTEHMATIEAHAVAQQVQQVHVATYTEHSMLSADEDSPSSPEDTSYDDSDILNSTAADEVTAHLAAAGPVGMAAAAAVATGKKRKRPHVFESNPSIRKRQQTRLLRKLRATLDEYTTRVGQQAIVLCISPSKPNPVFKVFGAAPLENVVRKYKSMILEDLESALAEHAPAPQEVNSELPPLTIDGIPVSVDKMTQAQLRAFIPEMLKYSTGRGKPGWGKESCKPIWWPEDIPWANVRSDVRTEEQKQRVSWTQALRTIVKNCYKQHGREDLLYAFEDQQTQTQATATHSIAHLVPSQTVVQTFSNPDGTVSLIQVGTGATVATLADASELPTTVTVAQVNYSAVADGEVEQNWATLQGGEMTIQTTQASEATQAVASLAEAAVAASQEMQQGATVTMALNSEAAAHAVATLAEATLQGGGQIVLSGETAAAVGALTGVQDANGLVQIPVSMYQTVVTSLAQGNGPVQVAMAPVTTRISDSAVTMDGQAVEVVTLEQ
Sequence of Myc proto-oncogene protein (Homo sapiens) (P01106 whole entry, looked up, the tested form may be a part): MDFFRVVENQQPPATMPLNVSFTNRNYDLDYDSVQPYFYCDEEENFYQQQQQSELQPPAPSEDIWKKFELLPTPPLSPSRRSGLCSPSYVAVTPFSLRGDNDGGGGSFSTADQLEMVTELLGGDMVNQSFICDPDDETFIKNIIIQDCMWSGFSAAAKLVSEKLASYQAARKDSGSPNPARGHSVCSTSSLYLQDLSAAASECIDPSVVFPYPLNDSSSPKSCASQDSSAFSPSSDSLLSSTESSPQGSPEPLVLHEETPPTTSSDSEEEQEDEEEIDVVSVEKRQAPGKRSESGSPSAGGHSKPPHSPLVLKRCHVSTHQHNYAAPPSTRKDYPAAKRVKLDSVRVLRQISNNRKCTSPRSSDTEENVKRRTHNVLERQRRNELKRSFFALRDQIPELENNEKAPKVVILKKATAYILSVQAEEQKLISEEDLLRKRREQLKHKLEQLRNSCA
Sequence of human Peroxisome Proliferator-activated Receptor alpha (PPARa), PPARA (gene 5465) (Q07869 whole entry, looked up, the tested form may be a part): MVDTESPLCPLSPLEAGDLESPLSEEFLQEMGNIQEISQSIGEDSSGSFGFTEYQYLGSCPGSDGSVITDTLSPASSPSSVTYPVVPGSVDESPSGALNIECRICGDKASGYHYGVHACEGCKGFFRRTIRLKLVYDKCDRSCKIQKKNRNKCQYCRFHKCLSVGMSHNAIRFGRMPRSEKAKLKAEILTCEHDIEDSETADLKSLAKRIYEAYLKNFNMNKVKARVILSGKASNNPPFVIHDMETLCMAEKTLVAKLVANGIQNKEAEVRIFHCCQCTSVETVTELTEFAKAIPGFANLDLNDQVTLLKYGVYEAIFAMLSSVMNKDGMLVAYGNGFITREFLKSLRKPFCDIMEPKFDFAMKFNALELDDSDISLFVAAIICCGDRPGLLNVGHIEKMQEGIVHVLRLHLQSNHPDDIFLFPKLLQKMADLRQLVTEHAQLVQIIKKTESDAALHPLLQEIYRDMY
Sequence of human Peroxisome Proliferator-activated Receptor delta (PPARd), PPARD (gene 5467) (Q03181 whole entry, looked up, the tested form may be a part): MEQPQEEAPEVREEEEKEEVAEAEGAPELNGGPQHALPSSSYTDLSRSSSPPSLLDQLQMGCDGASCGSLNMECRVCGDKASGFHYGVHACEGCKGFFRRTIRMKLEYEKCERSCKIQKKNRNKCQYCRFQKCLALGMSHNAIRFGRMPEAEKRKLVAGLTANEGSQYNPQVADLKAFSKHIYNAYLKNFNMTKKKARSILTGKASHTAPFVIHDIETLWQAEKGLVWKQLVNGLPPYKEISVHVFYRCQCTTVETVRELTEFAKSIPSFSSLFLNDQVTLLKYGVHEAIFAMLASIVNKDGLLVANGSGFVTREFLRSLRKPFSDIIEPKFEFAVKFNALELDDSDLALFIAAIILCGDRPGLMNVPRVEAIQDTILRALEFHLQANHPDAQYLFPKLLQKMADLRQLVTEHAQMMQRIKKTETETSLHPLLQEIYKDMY
Sequence of Hepatocyte nuclear factor 4-alpha (Homo sapiens) (P41235 whole entry, looked up, the tested form may be a part): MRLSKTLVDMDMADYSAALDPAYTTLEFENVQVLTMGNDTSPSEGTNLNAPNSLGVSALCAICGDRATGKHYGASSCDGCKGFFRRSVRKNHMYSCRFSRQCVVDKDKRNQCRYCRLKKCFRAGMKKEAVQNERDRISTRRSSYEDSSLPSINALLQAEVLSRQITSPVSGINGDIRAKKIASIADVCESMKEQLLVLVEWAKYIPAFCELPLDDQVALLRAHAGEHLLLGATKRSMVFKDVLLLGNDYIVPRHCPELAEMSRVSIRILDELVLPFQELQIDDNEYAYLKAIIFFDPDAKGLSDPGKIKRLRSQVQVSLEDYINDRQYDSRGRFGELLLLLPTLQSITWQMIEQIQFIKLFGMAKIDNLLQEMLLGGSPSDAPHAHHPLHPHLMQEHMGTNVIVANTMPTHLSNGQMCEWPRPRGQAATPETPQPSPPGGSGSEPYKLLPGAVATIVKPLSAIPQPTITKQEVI

Cc1cc(N=Nc2ccccc2C)ccc1N
active: [9] 7.21 µM | [10] 20.4 µM | [13] 10.4 µM | [15] 14.2 µM
not listed: [19]
inactive: all other assays above

[Cl-].[Cl-].[Hg+2]
active: [9] 5.59 µM | [11] 55.4 µM | [12] 34.8 µM | [13] 34.1 µM | [14] 20 µM | [15] 30.9 µM
not listed: [2] | [16] | [17] | [19]
inactive: all other assays above

CO[C@@H]1[C@H](OC(=O)NC(=O)CCl)CC[C@]2(CO2)[C@H]1[C@@]1(C)O[C@@H]1CC=C(C)C
active: [9] 4.98 µM | [12] 3.62 µM | [14] 6.87 µM | [15] 4.41 µM
not listed: [4] | [10] | [19]
inactive: all other assays above

[O-][Cl+]O
not listed: [16] | [17] | [19]
inactive: all other assays above

COC(=O)Nc1nc2ccccc2[nH]1
active: [9] 21.4 µM | [13] 10.9 µM | [15] 20 µM
not listed: [10] | [19]
inactive: all other assays above

Clc1ccc(Cl)c(Cl)c1
not listed: [3] | [16] | [19]
inactive: all other assays above

O=[N+]([O-])C(Br)(CO)CO
active: [6] 162 µM | [8] 74.6 µM | [12] 27.1 µM | [13] 30.5 µM | [14] 31.1 µM | [15] 27.7 µM | [18] 33.4 µM
not listed: [4] | [10] | [11] | [17]
inactive: all other assays above

Oc1ccc2ccc3cccc4ccc1c2c34
active: [12] 32.6 µM | [13] 22.3 µM | [14] 35.4 µM | [15] 28.6 µM | [18] 31.8 µM
not listed: [4] | [16]
inactive: all other assays above

CCC[CH2][Sn]([Cl])([CH2]CCC)[CH2]CCC
inactive: [1] | [2] | [5] | [6] | [7] | [8] | [17]
active: [4] 0.0336 µM | [9] 0.281 µM | [11] 0.771 µM | [12] 0.148 µM | [13] 0.148 µM | [14] 0.148 µM | [15] 0.148 µM | [18] 0.148 µM

Nc1ccc(N=Nc2ccccc2)cc1
active: [9] 3.6 µM | [10] 36.2 µM
not listed: [2] | [17]
inactive: all other assays above

O=C1CCCO1
not listed: [3] | [4] | [10]
inactive: all other assays above

CNC(=O)Oc1cccc2c1OC(C)(C)C2
not listed: [2] | [10] | [16] | [19]
inactive: all other assays above

Nc1cc(Cl)cc(C(=O)O)c1Cl
not listed: [3] | [4] | [10] | [19]
inactive: all other assays above

COc1cc(C=O)cc2c1[C@H](COC(N)=O)[C@]1(OC(C)=O)ON2C[C@H]2[C@@H]1N2C(C)=O
active: [5] 2.77 µM | [7] 52 µM | [8] 7.48 µM | [9] 17 µM | [11] 5.95 µM | [12] 6.64 µM | [13] 11.6 µM | [14] 22.1 µM | [15] 6.01 µM | [18] 23.3 µM
inactive: [1] | [2] | [3] | [6] | [16] | [17]
